Calls of active or inactive are those of the source. Unless noted, calls follow the shape of the dose curve; as a rule, active = well fitted curve in the direction sought with a large enough effect in the repeat runs; inconclusive = weak or mixed curves; inactive = no such curve, though single readings can be large; an effect the other way counts as inactive or inconclusive.

The nature of assay [1]: qHTS assay to identify small molecule antagonists of the glucocorticoid receptor (GR) signaling pathway - cell viability counter screen (AID 720693). Also: nearly all actives have a fitted effect of over 55% in size. Also: potency is read from the fitted curve at half-maximal effect. A general note: Quantitative high-throughput screening tests each substance at several concentrations.
A short description of assay [2]: qHTS assay for identifying genotoxic compounds that show differential cytotoxicity against isogenic chicken DT40 cell lines with known DNA damage response pathways - Rad54/Ku70 mutant cell line (AID 743015). Also: nearly all actives have a fitted effect of over 60% in size. Also: potency is read from the fitted curve at half-maximal effect.
Assay [3] can be described thus: qHTS assay to identify small molecule antagonists of the androgen receptor (AR) signaling pathway - cell viability counter screen (AID 743033; also: nearly all actives have a fitted effect of over 45% in size; also: potency is read from the fitted curve at half-maximal effect).
Assay [4] can be described thus: qHTS assay to identify small molecule antagonists of the thyroid receptor (TR) signaling pathway - cell viability counter screen (AID 743064). Also: nearly all actives have a fitted effect of over 50% in size. Also: potency is read from the fitted curve at half-maximal effect. The method, boiled down: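 Viability of T3-stimulated (1 nM final) GH3.TRE-Luc cells is measured by CellTiter-Fluor fluorescence after 23.5 h compound exposure at 37 °C plus 30 min reagent incubation.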
Assay [5] relates to thyroid hormone receptor (rat, GH3 cells). The assay is described as follows: qHTS assay to identify small molecule agonists of the thyroid receptor (TR) signaling pathway (AID 743066; calls by dose curve).
In assay [6] the target is Estrogen receptor (Homo sapiens) (UniProt P03372). The assay is described as follows: qHTS assay to identify small molecule antagonists of the estrogen receptor alpha (ER-alpha) signaling pathway (AID 743069; active = well fitted curve in the direction sought with a large enough effect in the signal ratio in the repeat runs, not every such curve was filed as active; inconclusive = weak or mixed curves, or effect the other way; inactive = no such curve, though single readings can be large or run the other way; the % refers to the signal ratio; also: potency is read from the fitted curve at half-maximal effect). The method in brief: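 HEK293 cells stably carrying an ER-alpha-UAS-bla beta-lactamase reporter were pre-cultured overnight in 2% charcoal-stripped FBS medium. Test compounds in DMSO were added together with 17beta-estradiol for 18 hr at 37C. Read-out was fluorescence after 2 hr with LiveBLAzer B/G FRET substrate at room temperature.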

Assay [7] can be described thus: qHTS assay to identify small molecule antagonists of the estrogen receptor alpha (ER-alpha) signaling pathway - cell viability counter screen (AID 743074; calls by dose curve; also: nearly all actives have a fitted effect of over 45% in size).
Assay [8] has as its target Estrogen receptor (Homo sapiens) (UniProt P03372). The assay is described as follows: qHTS assay to identify small molecule agonists of the estrogen receptor alpha (ER-alpha) signaling pathway (AID 743075; calls by dose curve; also: potency is read from the fitted curve at half-maximal effect).
For assay [9] the target is unchanged. The assay is described as follows: qHTS assay to identify small molecule agonists of the estrogen receptor alpha (ER-alpha) signaling pathway using the BG1 cell line (AID 743079). Also: nearly all actives have a fitted effect of over 20% in size. Also: potency is read from the fitted curve at half-maximal effect.
The nature of assay [10]: qHTS assay to identify small molecule antagonists of the estrogen receptor alpha (ER-alpha) signaling pathway using the BG1 cell line - cell viability counter screen (AID 743081).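 Also: compound given together with 17beta-estradiol as the ER stimulus; series mostly up to about 70 µM; nearly all actives have a fitted effect of over 45% in size.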
Assay [11] addresses Aromatase (Homo sapiens) (UniProt P11511). The assay is described as follows: qHTS assay to identify aromatase inhibitors (AID 743083). Also: nearly all actives have a fitted effect of over 55% in size. Also: potency is read from the fitted curve at half-maximal effect.
Assay [12] in a line: qHTS assay to identify small molecule antagonists of the androgen receptor (AR) signaling pathway using the MDA cell line - cell viability counter screen (AID 743041; also: nearly all actives have a fitted effect of over 45% in size). The method, boiled down: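 MDA-kb2 AR-luc human breast carcinoma cells (MMTV-luciferase, AR/GR responsive) were treated with compounds plus R1881 agonist for 16 h at 37 °C. Viability was read as CellTiter-Fluor fluorescence in the same wells as the reporter assay.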

Assay [13] is described as follows: qHTS assay to identify small molecule antagonists of the thyroid receptor (TR) signaling pathway (AID 743065). Also: nearly all actives have a fitted effect of over 55% in size. Also: potency is read from the fitted curve at half-maximal effect. The method in brief: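 GH3.TRE-Luc rat pituitary cells carrying two TR response elements driving luciferase were plated for 4 h, given compound plus 1 nM T3 (final), and incubated 23.5 h at 37 C. ONE-Glo luminescence measured reporter inhibition; CellTiter-Fluor fluorescence tracked cytotoxicity.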

Assay [14] is described as follows: qHTS assay to identify small molecule antagonists of the estrogen receptor alpha (ER-alpha) signaling pathway using the BG1 cell line (AID 743080; calls by dose curve;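 also: BG1 cells stimulated with 17beta-estradiol alongside compound; series mostly up to about 70 µM; nearly all actives have a fitted effect of over 25% in size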). The method in brief:
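Seeding, 24 h rest, compound transfer from DMSO, 17beta-estradiol addition, 21.5 h incubation, CellTiter-Fluor (30 min, 37 C), then ONE-Glo (30 min, room temperature): this sequence was run on BG1-Luc-4E2 reporter cells.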

Assay [15] in a line: qHTS assay for identifying genotoxic compounds that show differential cytotoxicity against isogenic chicken DT40 cell lines with known DNA damage response pathways - wild type cell line (AID 743012). Also: nearly all actives have a fitted effect of over 60% in size. Also: potency is read from the fitted curve at half-maximal effect. The method, boiled down:
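First, wild type DT40 cells were plated at 300 per well and equilibrated about 0.5 h at 37 C/5% CO2. Next, compounds in DMSO were added and exposure lasted 40 h. Finally, CellTiter-Glo was added for 30 min at room temperature and luminescence recorded.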

The nature of assay [16]: qHTS assay for identifying genotoxic compounds that show differential cytotoxicity against isogenic chicken DT40 cell lines with known DNA damage response pathways - Rev3 mutant cell line (AID 743014). Also: nearly all actives have a fitted effect of over 55% in size. Also: potency is read from the fitted curve at half-maximal effect.
The target in assay [17] is Androgen receptor (Homo sapiens) (UniProt P10275). The assay is described as follows: qHTS assay to identify small molecule agonists of the androgen receptor (AR) signaling pathway (AID 743036; active = well fitted activation curve with a large enough effect in the signal ratio in the repeat runs, with a control signal flat, not every such curve was filed as active; inconclusive = weak or mixed curves, or effect the other way; inactive = no such curve, though single readings can be large or run the other way; the % refers to the signal ratio). The method, boiled down: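 Screening used 2,000 AR-bla HEK293 cells per well, treated 16 h at 37C with test compounds in DMSO alongside positive and DMSO-only controls; beta-lactamase activity was then read by LiveBLAzer B/G FRET fluorescence after 2 h at room temperature.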

Assay [18] has the same target. The assay can be described thus: qHTS assay to identify small molecule antagonists of the androgen receptor (AR) signaling pathway using the MDA cell line (AID 743042; also: nearly all actives have a fitted effect of over 55% in size). The method, boiled down:
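MDA-kb2 cells (human breast carcinoma, stably carrying an MMTV-luciferase reporter responsive to AR and GR) were plated at 3,000 cells/well and preincubated 5 hr at 37C, then given compound plus R1881 agonist for 16 h. ONE-Glo luminescence was read.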

Assay [19] shares this target. The assay can be described thus: qHTS assay to identify small molecule antagonists of the androgen receptor (AR) signaling pathway (AID 743035; active = well fitted inhibition curve with a large enough effect in the signal ratio in the repeat runs, not every such curve was filed as active; inconclusive = weak or mixed curves, or effect the other way; inactive = no such curve, though single readings can be large or run the other way; the % refers to the signal ratio). The method, boiled down: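 Beta-lactamase FRET read (2 h RT incubation with LiveBLAzer B/G) following 16 h of compound plus R1881 treatment of AR-UAS-bla HEK293 cells, which had been pre-incubated 4 h at 37C.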

Sequence of Estrogen receptor (Homo sapiens) (P03372 whole entry, looked up): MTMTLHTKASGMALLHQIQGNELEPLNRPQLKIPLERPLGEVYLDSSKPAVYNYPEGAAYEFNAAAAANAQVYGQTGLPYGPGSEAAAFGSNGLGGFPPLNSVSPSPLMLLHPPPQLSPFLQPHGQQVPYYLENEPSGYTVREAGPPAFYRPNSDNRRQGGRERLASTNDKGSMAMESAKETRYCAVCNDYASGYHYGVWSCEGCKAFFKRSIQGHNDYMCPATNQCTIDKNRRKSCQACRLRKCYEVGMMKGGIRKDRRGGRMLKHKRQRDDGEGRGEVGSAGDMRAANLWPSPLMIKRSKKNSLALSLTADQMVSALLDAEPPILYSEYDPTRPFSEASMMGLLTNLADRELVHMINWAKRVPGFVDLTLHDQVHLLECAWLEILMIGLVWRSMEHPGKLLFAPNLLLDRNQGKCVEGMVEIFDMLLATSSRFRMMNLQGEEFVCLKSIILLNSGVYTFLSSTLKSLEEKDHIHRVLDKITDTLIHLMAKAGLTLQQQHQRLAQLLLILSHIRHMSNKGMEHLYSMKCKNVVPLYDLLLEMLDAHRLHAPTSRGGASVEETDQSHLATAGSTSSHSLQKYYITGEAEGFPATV
Sequence of Androgen receptor (Homo sapiens) (P10275 whole entry, looked up): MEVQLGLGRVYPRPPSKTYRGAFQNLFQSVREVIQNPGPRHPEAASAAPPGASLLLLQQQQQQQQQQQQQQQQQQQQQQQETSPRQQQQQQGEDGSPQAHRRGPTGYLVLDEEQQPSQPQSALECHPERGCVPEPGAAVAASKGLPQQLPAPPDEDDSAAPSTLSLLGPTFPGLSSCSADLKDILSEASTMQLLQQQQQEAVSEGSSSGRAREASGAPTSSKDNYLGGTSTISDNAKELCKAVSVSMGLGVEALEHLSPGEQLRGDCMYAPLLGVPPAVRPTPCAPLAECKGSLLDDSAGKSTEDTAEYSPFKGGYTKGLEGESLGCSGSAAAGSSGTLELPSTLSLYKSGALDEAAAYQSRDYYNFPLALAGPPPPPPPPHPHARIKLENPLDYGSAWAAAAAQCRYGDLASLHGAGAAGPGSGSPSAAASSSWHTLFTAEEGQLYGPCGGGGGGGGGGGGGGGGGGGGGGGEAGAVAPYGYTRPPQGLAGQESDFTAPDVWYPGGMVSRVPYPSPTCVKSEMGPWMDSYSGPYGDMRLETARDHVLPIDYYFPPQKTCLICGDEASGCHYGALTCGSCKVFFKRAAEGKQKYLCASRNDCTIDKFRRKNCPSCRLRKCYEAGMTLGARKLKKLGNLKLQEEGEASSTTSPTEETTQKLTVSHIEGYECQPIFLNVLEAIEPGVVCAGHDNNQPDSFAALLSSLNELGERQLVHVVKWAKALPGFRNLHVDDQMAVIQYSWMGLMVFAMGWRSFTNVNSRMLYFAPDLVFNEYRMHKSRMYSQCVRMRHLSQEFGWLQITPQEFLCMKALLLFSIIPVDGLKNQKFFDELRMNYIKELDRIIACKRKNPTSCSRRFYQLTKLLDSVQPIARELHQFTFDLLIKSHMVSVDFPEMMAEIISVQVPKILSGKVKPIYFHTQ
Sequence of Aromatase (Homo sapiens) (P11511 whole entry, looked up): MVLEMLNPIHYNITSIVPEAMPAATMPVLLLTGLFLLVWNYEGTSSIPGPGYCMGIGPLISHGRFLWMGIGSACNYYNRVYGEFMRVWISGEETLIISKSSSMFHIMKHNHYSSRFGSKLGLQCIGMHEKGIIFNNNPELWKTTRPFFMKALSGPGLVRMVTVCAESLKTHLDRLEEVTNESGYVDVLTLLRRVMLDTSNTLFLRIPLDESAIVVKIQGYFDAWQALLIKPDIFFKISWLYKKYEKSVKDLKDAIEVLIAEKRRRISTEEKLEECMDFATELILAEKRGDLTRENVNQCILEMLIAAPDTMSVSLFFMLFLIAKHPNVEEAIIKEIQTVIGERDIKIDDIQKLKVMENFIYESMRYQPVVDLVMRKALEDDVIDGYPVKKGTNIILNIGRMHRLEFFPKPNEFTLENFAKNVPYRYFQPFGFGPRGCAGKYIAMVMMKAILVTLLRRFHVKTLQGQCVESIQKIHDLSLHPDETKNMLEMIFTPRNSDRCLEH

With `CC(=O)Nc1ccc2c(c1)Cc1ccccc1-2`, the Potency result in [1], in assay [3], in assay [4], in [6], in assay [7] and in [8] was “inactive” throughout. Also, the Potency result in assay [10] and in [11] was “inactive” throughout. For the same molecule, the results for the Potency in [2] and in assay [9] were 62.1 µM (active) and 11 µM (active), respectively. In addition, the molecule was called inactive in [5].
On to `ClC1=C(Cl)[C@]2(Cl)[C@H]3[C@H]([C@H]4C=C[C@H]3C4)[C@@]1(Cl)C2(Cl)Cl`, for which the Potency result in assay [1], in [12], in [6], in assay [7], in assay [8] and in assay [14] was “inactive” in each case. The Potency entry in [10] and in assay [11] was “inactive” each time. Besides, the Potency in assay [2] was 61.1 µM (active); in assay [13], 68.6 µM (active); in [9] it was 27.3 µM (active). In [5], the molecule was called inactive.
As for `O=[N+]([O-])c1c2ccccc2cc2ccccc12`, the Potency result in assay [1], in [3], in assay [12] and in assay [11] was “inactive” throughout. The molecule was called inactive in assay [5]. Also, the Potency in [9] was 42.9 µM (active).
Regarding `C1CCC2CCCCC2C1` (configuration not stated), the Potency result in [15], in [16], in assay [2], in assay [3], in assay [12] and in assay [4] was “inactive” throughout. For the same molecule, the Potency result in assay [13], in assay [6], in assay [7], in [8], in [9] and in [14] was “inactive” throughout. Further, the Potency entry in assay [10] and in assay [11] was “inactive” in each case. In [5], the molecule was classed as inactive.
With `O=C(CCCN1CCC2(CC1)C(=O)NCN2c1ccccc1)c1ccc(F)cc1`, the Potency result in assay [1], in assay [12] and in [8] was “inactive” throughout. Further, the Potency in [15] is 29.8 µM (active); in assay [6], 8.49 µM [inconclusive] (active); in assay [11], 29.8 µM (active). Further, the outcome in assay [5] was inactive.
As for `Nc1ccccc1C(=O)OC/C=C/c1ccccc1`, the Potency result in assay [1], in [12], in assay [7], in assay [8], in [10] and in assay [11] was “inactive” in each case. For the same molecule, the outcome in assay [5] was inactive.
For `CN(C)C1CSSSC1`, the Potency result in assay [1], in [3], in [12], in [4], in assay [13] and in assay [6] was “inactive” each time. The Potency result in [7], in assay [8], in [9], in [14], in [10] and in [11] was “inactive” each time. For the same molecule, the Potency in assay [2] is 21.7 µM (active). For the same molecule, in assay [5], the outcome was inactive.
For the molecule `CCCN(CCC)CCc1c[nH]c2ccccc12`, the Potency result in [1], in assay [12], in assay [6], in assay [7], in assay [8] and in assay [9] was “inactive” each time. Also, the Potency result in assay [14] and in assay [11] was “inactive” in each case. Further, the Potency in assay [15] was 53.8 µM (active); in assay [4] it was 53.8 µM (active); in assay [13], 30.2 µM (active). Also, in assay [5], the molecule was classed as inactive.
For the molecule `C[C@]12CC[C@@H]3c4ccc(OC(=O)N(CCCl)CCCl)cc4CC[C@H]3[C@@H]1CC[C@@H]2O`, the Potency entry in [1], in [15], in assay [12], in assay [4], in assay [13] and in assay [7] was “inactive” each time. Moreover, the Potency result in [10] and in assay [11] was “inactive” in each case. For the same molecule, the molecule was classed as inactive in assay [5].
As to `Nc1ccc(Cc2ccc(N)c(Cl)c2)cc1Cl`, the Potency in assay [1] was 53.1 µM (active); in assay [15], 74.4 µM (active); in assay [4], 52.7 µM (active); in [6], 4.22 µM [inconclusive] (active); in assay [11] it was 29.6 µM (active). Moreover, the Potency entry in assay [12], in assay [7], in [8] and in assay [10] was “inactive” throughout.
For the molecule `CC(C)CCCCCCCOP(=O)(Oc1ccccc1)Oc1ccccc1`, the Potency entry in assay [1], in assay [3], in [6], in assay [7], in [8] and in assay [9] was “inactive” in each case. For the same molecule, the Potency entry in [14], in assay [10] and in [11] was “inactive” in each case. Moreover, the Potency in assay [4] is 27.4 µM (active); in [13], 30.8 µM (active).
With `Nc1ccccc1C(=O)Oc1ccc2ccccc2c1`, the Potency entry in assay [1], in [3], in assay [17], in assay [12], in assay [18] and in [4] was “inactive” in each case. The Potency entry in assay [13], in assay [7], in assay [8], in [10] and in assay [11] was “inactive” in each case. The Potency in assay [9] was 4.33 µM (active).
Regarding `Nc1ccc(Sc2ccc(N)cc2)cc1`, the Potency result in [1], in assay [4], in [13], in [6] and in assay [14] was “inactive” in each case. Also, the values for the Potency in assay [2] and in [8] were 62.9 µM (active) and 0.219 µM [inconclusive] (active), respectively. Further, the molecule was classed as inactive in [5].
As to `O=c1ssc(Cl)c1Cl`, the Potency is 3.44 µM (active) in [15]; 2.17 µM (active) in [16]; 3.44 µM (active) in [2]; 43.6 µM (active) in assay [3]; 48.6 µM (active) in assay [4]; 27.3 µM (active) in assay [13]. Moreover, in assay [11], the Potency is 15.4 µM (active). The Potency entry in [12], in [6], in assay [7], in assay [9] and in assay [14] was “inactive” each time. In addition, the molecule was called inactive in assay [5].
As for `O=C(O)COc1nc(Cl)c(Cl)cc1Cl`, the Potency result in [1], in assay [12], in [13], in assay [6], in [8] and in [9] was “inactive” throughout. Also, the Potency entry in assay [14], in assay [10] and in [11] was “inactive” throughout. Moreover, the Potency in assay [16] was 57.4 µM (active). The molecule was classed as inactive in assay [5].
On to `CCCSP(=O)(OCC)SCCC`, for which the Potency in assay [15] was 28.3 µM (active); in assay [2] it was 39.9 µM (active). The Potency result in [3], in assay [19], in assay [17], in assay [12], in assay [13] and in [10] was “inactive” each time. Further, the Potency result in [11] was “inactive”. For the same molecule, the result in assay [5] was inactive.

Source of the values: PubChem BioAssay (Tox21).
